The values below come from PubChem BioAssay (NCATS).

Inconclusive results are not listed. Unmarked numbers belong to inactive results. The source made the active and inactive calls. The call rests on the fitted dose curve; in most records, active means well fitted inhibition curve with a large enough effect; inconclusive means small, poorly fitted or top-dose-only effect; inactive means flat fitted curve, though single readings scatter.
On the % scale 0 is the no-effect control and ±100 the full control effect; potency means the concentration at half of the fitted maximal effect.

For this assay, the system named is HaCat. Description: Cytotoxic Profiling of Annotated Libraries Using Quantitative High-Throughput Screening (AID 1296008). Further: nearly all actives have a fitted effect of over 60% in size. Particulars: Five cell lines viability, CellTiter-Glo ATP luminescence, 48-72 h; max response: hits give low values. The gist of the method:
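Cells exposed to compounds for 48 or 72 hr at 37 degrees Celsius. Viability read as ATP-coupled luminescence with CellTiter-Glo after 10 min at room temperature.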
As for `Cn1c(=O)c2c(ncn2Cc2ccc(C(C)(C)C)cc2)n(C)c1=O`, the max response was -22.1%.

For `CC(O)C(C)n1ncn(-c2ccc(N3CCN(c4ccc(OCC5COC(Cn6cncn6)(c6ccc(Cl)cc6Cl)O5)cc4)CC3)cc2)c1=O` (configuration not stated), the max response is -3.2%. On to `CN1CCN(c2ccc(Nc3cc(-c4cccc(-n5ccc6cc(C7CC7)cc(F)c6c5=O)c4CO)cn(C)c3=O)nc2)CC1`, for which the Potency was 18.4 µM (active). Still for that read-out and setting: in the case of `CC(C)n1cnc2c(-c3cnc(N)nc3)nc(N3CCOCC3)nc21` it was 0.632 µM (active). Take `COc1cc(CCC2=NN=C(NC(=O)c3ccc(N4C[C@@H](C)N[C@@H](C)C4)cc3)C2)cc(OC)c1`: the max response was -66.4%. With `CN1CCN(Cc2ccc(NC(=O)Cc3ccc(Oc4cc(NC(=O)C5CC5)ncn4)cc3)cc2C(F)(F)F)CC1`, the max response is -122%. Regarding `CC[C@@H](C)Nc1cc(C(=O)NC2CC3CC[C@@H](C2)N3c2ccc(C(=O)C3CC3)cn2)c(C)cc1C(N)=O` (some centres not stated), the Potency is 0.092 µM (active). On the same count and under the same terms, in the case of `CCCCNc1ncc(C(=O)NCc2ccc(-n3ccnc3)cc2)c(NC2CCC(O)CC2)n1` (configuration not stated) it was 23.1 µM (active). As to `C[C@@H](N[C@H]1CCCC[C@@H]1NC(=O)c1ccc(Cl)cc1)c1cccc2ccccc12`, the max response is -13%. Regarding `O=C(NCCCc1ccccc1)c1cccc(-c2cc(O)c3ncccc3c2)c1`, the Potency was 25.9 µM (active).

On to `COc1cc(NC(=O)c2cccc(-n3cc(NC(=O)Nc4cccc(C)c4)cn3)c2)cc(OC)c1OC`, for which the max response was 3.54%.

Consider `O=C1C(Cc2ccc(O)cc2)N2C(=O)CCN(C(=O)NCc3ccccc3)C2CN1Cc1cccc2ccccc12` (configuration not stated), for which the Potency was 5.8 µM (active).
